Test results as given in PubChem BioAssay (NCI).
This is part of a sample that, as a whole, favours compounds with a hit. Of some 79,000 tested, about 15% had one in any assay. Unmarked numbers belong to inactive results. The source made the active and inactive calls. Cut-off read from the data, not from the text of the source: active = growth inhibition above about 70%; inactive = the rest.

Tests used:
[1] = NCI Yeast Anticancer Drug Screen. Data for the rad50 strain (AID 155);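 note: 0% = growth of vehicle-only cultures of the same strain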; conditions: S. cerevisiae rad50 strain growth inhibition, stronger effect = higher value
In short: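 Relative growth inhibition (compound vs vehicle) was measured in yeast with a defined repair-gene alteration.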

[2] = NCI Yeast Anticancer Drug Screen. Data for the mec2-1 strain (AID 157); conditions: S. cerevisiae mec2-1 strain, stronger effect = higher value
In short: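 Mutant yeast (mec2-1) grown with compound; growth inhibition relative to vehicle control reported.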

[3] = NCI Yeast Anticancer Drug Screen. Data for the sgs1 mgt1 strain (AID 161);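 note: 0% = growth of cultures given vehicle only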; conditions: S. cerevisiae sgs1 mgt1 strain, stronger effect = higher value
In short: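 Growth of a repair-deficient yeast mutant was monitored after compound treatment and expressed as inhibition relative to vehicle-treated cultures.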

[4] = NCI Yeast Anticancer Drug Screen. Data for the cln2 rad14 strain (AID 165);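 note: 0% = growth equal to vehicle treated cultures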; conditions: S. cerevisiae cln2 rad14 strain, stronger effect = higher value
In short: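 Readout is yeast growth inhibition versus vehicle-treated controls, using a strain with cln2 and rad14 alterations exposed to compound.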

[5] = NCI Yeast Anticancer Drug Screen. Data for the bub3 strain (AID 167); conditions: S. cerevisiae bub3 mutant strain, stronger effect = higher value
In short: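 Screening used yeast with an engineered genetic alteration affecting cell cycle control. Compound-exposed cultures were compared with vehicle cultures, and reduced growth was taken as inhibition.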

[6] = NCI Yeast Anticancer Drug Screen. Data for the mlh1 rad18 strain (AID 175); conditions: S. cerevisiae mlh1 rad18 strain growth inhibition, stronger effect = higher value
In short: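 Genetically defined yeast (DNA repair-deficient) exposed to compounds; growth inhibition determined relative to vehicle.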

[7] = at 5.0 µM (retest, dose inferred, filed as 0.5)
[8] = at 50.0 µM (retest, dose inferred, filed as 5.0)

Row | Compound | growth inhibition [1, 7] | growth inhibition [1, 8] | growth inhibition ([1]; at 50.0 µM) | growth inhibition [2, 7] [%] | growth inhibition [2, 8] | growth inhibition ([2]; at 50.0 µM) | growth inhibition [3, 7] | growth inhibition [3, 8] | growth inhibition ([3]; at 50.0 µM) | growth inhibition [4, 7] | growth inhibition [4, 8] | growth inhibition ([4]; at 50.0 µM) | growth inhibition [5, 7] | growth inhibition [5, 8] | growth inhibition ([5]; at 50.0 µM) | growth inhibition [6, 7] | growth inhibition [6, 8] | growth inhibition ([6]; at 50.0 µM)
1 | O=[N+]([O-])c1ccc(/C(=C\c2ccccc2)Cn2ccnc2)cc1 | 88% (active) | 94% (active) | 71.5% (active) | 59 | 85% (active) | 77% (active) | 84% (active) | 92% (active) | 71.3% (active) | 89% (active) | 91% (active) | 64.8% | 78% (active) | 94% (active) | 81.8% (active) | 80% (active) | 92% (active) | 75.5% (active)
2 | COc1ccccc1NC(=O)/C(=C/n1c(=S)sc2ccccc21)C(C)=O | -19% | 14% | 38.3% | -19 | 14% | 48% | 7% | 20% | 63.6% | 11% | 17% | 64.2% | -9% | 30% | 29.5% | -14% | 14% | 47%
3 | CC1(C)CC(=O)C(CC2C(=O)c3ccccc3C2=O)C(=O)C1C(=O)C(=O)Nc1cccc2ccc(O)cc12 (stereo not given) | 28% | 48% | 7.85% | 25 | 23% | -13.3% | 10% | 39% | -8.6% | 22% | 39% | -7.7% | 30% | 36% | -31.9% | 32% | 52% | -30.2%
4 | Nc1c2c(=O)[nH]c(=O)c2c(N)c2c(=O)c3ccccc3c(=O)c12 | 36% | 53% | 78.2% (active) | 21 | 47% | 35.8% | 50% | 72% (active) | 38% | -26% | 41% | 34.5% | 21% | 78% (active) | 29.4% | 30% | 59% | 60.6%
5 | NCCCN1c2ccccc2Sc2ccc(Cl)cc21 | -7% | 75% (active) | -10.7% | 12 | 58% | -25.5% | 10% | 83% (active) | 13.4% | 0% | 20% | -25.7% | -1% | 37% | 71.9% (active) | 17% | 98% (active) | 18.1%
6 | Nc1cc(=O)[nH]c(=S)[nH]1.[Pd] | 0% | -4% | 20% | 4 | 5% | 18.6% | 5% | 6% | 13.3% | 0% | 36% | 71% (active) | 3% | 13% | -4.45% | 0% | -4% | 35.6%
7 | CC1(C)OC2C(COC(c3ccccc3)(c3ccccc3)c3ccccc3)OC(n3ccc(=O)[nH]c3=O)C2O1 (stereo not given) | 57% | 92% (active) | 75.9% (active) | 35 | 96% (active) | 53.6% | 43% | 56% | 75.3% (active) | 28% | 75% (active) | 52.1% | 42% | 94% (active) | 72.6% (active) | 52% | 95% (active) | 70.5% (active)
8 | CCN(CC)CCOc1c(I)cc(I)cc1I | 2% | 98% (active) | 84.3% (active) | 0 | 98% (active) | 82.4% (active) | 12% | 99% (active) | 96.5% (active) | 7% | 98% (active) | 98.2% (active) | 6% | 98% (active) | 84.8% (active) | 1% | 99% (active) | 99.2% (active)
9 | CCOC(=O)/C(=C\c1cccc(C(F)(F)F)c1)P(=O)(OCC)OCC | 31% | 50% | 75.7% (active) | -8 | 74% (active) | 79% (active) | 3% | 55% | 68.1% | 26% | 40% | 42.1% | 27% | 85% (active) | 71.8% (active) | 13% | 82% (active) | 52.2%
10 | CCOC(=O)C(=Cc1ccccc1)C(=O)OCC | 20% | 92% (active) | 73% (active) | 20 | 91% (active) | 88.8% (active) | 9% | 92% (active) | 92.6% (active) | 13% | 78% (active) | 69.5% | 48% | 94% (active) | 92.2% (active) | 12% | 94% (active) | 93.3% (active)
